# Source: PubChem (Sanford-Burnham Center for Chemical Genomics)
# Shown are actives, neighbours in structure and some others; about 31% of the full set was active somewhere.
# CYP2C9 act = human CYP2C9 activators, primary screen, biochemical, luminescence; Cytochrome P450 2C9 (Homo sapiens), P11712; recombinant CYP2C9, luciferin-H conversion; stronger effect = higher value; factor 1 = untreated enzyme, 0 = blocked; activation factor at 5 µM; 96,000 compounds, 1.4% hits; AID 1024, 2008;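 active means activation factor of 2 or more for CYP2C9 at a 5 µM dose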;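 further: 0 = sulfaphenazole-blocked wells and 1 = vehicle-only wells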
# CYP2C19 inhib = blockers of cytochrome P450 2C19 activity – biochemical, luminescence, ADME assay, primary screen | CYP2C19 Supersomes, luciferin-H EGE luminescence, 30 min | inhibition, % at 5 µM | 96,000 compounds, 21% hits;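 active means CYP2C19 inhibition above a set limit at 5 µM in the primary screen, cut at about 50% in these data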;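 further: plate controls were negative control wells for no effect and 2.5 mM tranylcypromine positive control for full effect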
# CYP2C9 inhib = blockers of cytochrome P450 2C9 activity – biochemical, luminescence, ADME assay, primary screen; inhibition, % at 5 µM; 96,000 compounds, 20% hits; P11712; AID 777, 2007; CYP2C9 Supersomes, luciferin-H conversion;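 active means blocking of liver enzyme CYP2C9 beyond about 50% at 5 µM, limit read from the data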
# CYP2C19 activ = human CYP2C19 activators, primary screen, biochemical, luminescence | recombinant CYP2C19, luciferin-H EGE luminescence; stronger effect = higher value; 0 = fully inhibited enzyme, 1 = untreated enzyme | 96,000 tested, under 10 active | activation factor at 5 µM | Cytochrome P450 2C19 (Homo sapiens), P33261;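 active means activation factor of at least 2 at 5 µM in the primary screen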;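 further: 0 = wells with 2.5 mM tranylcypromine and 1 = vehicle-only wells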
# PLAP act = PLAP enzyme activators, biochemical, luminescence, HTS; AID 696, 2007; purified PLAP enzyme, luminescent substrate read-out; stronger effect = higher value; Alkaline phosphatase, placental type (Homo sapiens), P05187; activation fold at 20 µM; 96,000 compounds, 1.2% hits; in the data active means activation fold above about 2
# Target sequence (P05187 whole entry, looked up): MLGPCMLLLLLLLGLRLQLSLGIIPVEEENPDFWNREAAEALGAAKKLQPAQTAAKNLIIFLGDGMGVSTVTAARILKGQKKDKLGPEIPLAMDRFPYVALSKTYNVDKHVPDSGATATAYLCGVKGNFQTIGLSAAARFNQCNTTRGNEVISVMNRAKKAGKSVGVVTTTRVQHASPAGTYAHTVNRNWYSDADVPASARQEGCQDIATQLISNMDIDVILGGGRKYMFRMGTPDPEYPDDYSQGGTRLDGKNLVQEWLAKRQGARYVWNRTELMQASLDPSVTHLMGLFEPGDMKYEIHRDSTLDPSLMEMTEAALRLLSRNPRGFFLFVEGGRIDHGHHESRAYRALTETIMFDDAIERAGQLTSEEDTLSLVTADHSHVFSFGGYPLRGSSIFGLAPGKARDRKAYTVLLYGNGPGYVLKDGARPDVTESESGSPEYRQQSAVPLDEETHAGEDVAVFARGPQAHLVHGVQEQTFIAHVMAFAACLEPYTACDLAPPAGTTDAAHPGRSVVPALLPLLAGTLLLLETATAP
# Numbers without * were called inactive.
SMILES,CYP2C9 act,CYP2C19 inhib,CYP2C9 inhib,CYP2C19 activ,PLAP act
CCOC(=O)CSC1=C(C#N)C(c2ccc(C)s2)CC(=O)N1 (stereo not given),0,72*,96*,0.3,0.9
COc1cccc(-c2nc(CSCC(=O)N3CCc4ccccc43)c(C)o2)c1,1,2,-3,1,1
CCC(Sc1nnc2c3ccccc3n(CC)c2n1)C(=O)Nc1sc2c(c1C#N)CCCC2 (stereo not given),0.5,38,52*,0.6,1.6
COc1cccc(N2CCN(C3CC(=O)N(c4ccc(C)c(Cl)c4)C3=O)CC2)c1 (stereo not given),1,-13,2,1.1,1.2
Cc1cc(C(=O)CCC(=O)N2CCN(S(=O)(=O)c3cccs3)CC2)c(C)s1,0.8,5,22,0.9,1.4
CC(C)Sc1nnc(NC(=O)C2CC2)s1,1.1,6,-12,0.9,1.2
O=C(Nc1ccc(Cl)c(Cl)c1)OCc1cnc(Cl)s1,0.9,14,13,0.9,1
O=C(Cn1c(CN2CCCCC2)nc2ccccc2c1=O)Nc1ccccc1,0.6,88*,41,0.1,0.9
CCCn1c(=O)c2ccccc2n2c(SCc3c(C(=O)OCC)oc4ccccc34)nnc12,0.4,59*,64*,0.4,1.2
Cc1cccc(NC(=O)c2cc(NC(=O)c3ccco3)ccc2Cl)n1,0.7,14,34,0.9,1
Cc1sc2nc(SCC(=O)N3CCCC3)[nH]c(=O)c2c1C,0.8,-1,24,1,1.1
C=C(C)CSc1nnc(-c2cccc(Cl)c2)n1N,1,58*,-2,0.4,0.9
Cc1cc2oc(=O)cc(CN3CCCc4ccccc43)c2cc1C,0,96*,96*,0,1
CC(=O)Nc1nonc1NC(=O)CSc1ccccn1,0.9,19,9,0.8,1.3
O=C(NCc1cccs1)c1ccc(CS(=O)(=O)c2ccc(Cl)cc2)o1,0.3,52*,72*,0.5,0.7
O=C(O)CN1C(=O)c2cccc(Oc3ccc(Cl)cc3)c2C1=O,0.6,-6,45,1.1,1.1
O=C(CSc1nnc2scc(-c3ccccc3)n12)N1CCCc2ccccc21,0.6,61*,36,0.4,0.9
COc1ccc(C(=O)CSc2nnc(-c3ccccn3)n2Cc2ccco2)cc1,0.3,29,66*,0.7,1.3
Fc1ccc(Cn2nnnc2C(c2ccc(Cl)cc2)N2CCSCC2)cc1 (stereo not given),0.3,94*,69*,0.1,1.4
CC(C)C(=O)Nc1ccc(C(=O)NNC(=O)c2ccco2)cc1,1.1,0,-7,1,1
CCOC(=O)CSc1ncc(OC)c(Sc2ccc(OC)cc2)n1,0.2,40,84*,0.6,1.3
c1cncc(-c2nnc(SCc3nc4ccccc4[nH]3)o2)c1,0.6,70*,39,0.3,1.8
CCOC(=O)NC(=O)CSc1nnc(C)s1,0.9,-1,7,1,0.9
Cc1cc(C)cc(N2C(=O)N(c3ccccc3C)C3CS(=O)(=O)CC32)c1 (stereo not given),0.9,94*,9,0.1,0.9
CC(NC(=O)CCC1COc2ccccc2O1)c1ccccc1 (stereo not given),0.9,51*,7,0.5,1.6
SMILES,CYP2C9 act,CYP2C19 inhib,CYP2C9 inhib,CYP2C19 activ,PLAP act
O=C(CS(=O)CC(=O)N(CC(=O)NC1CCCC1)C1CCCC1)Nc1ccc(F)cc1 (stereo not given),1,-14,0,1.1,1.2
Cc1ccccc1NC(=O)c1cccc2nc3ccccc3nc12,0.9,4,12,1,1
CC(C)NC(=O)COC(=O)c1ccccc1Oc1ccccc1,0.3,87*,72*,0.1,1.5
O=C(NCc1cccnc1)c1ccc(NC(=O)c2ccco2)cc1,0.7,-6,32,1.1,0.9
O=C(Nc1c(C(=O)Nc2cccc(F)c2)oc2ccccc12)c1ccc2c(c1)OCO2,0.9,8,15,0.9,1.2
COc1ccc(N2CCN(C(=O)C3CCCO3)CC2)cc1 (stereo not given),1.1,11,-13,0.9,1.1
c1ccc(Cn2ccc(-c3cnc(-c4ccccc4)s3)n2)cc1,0.3,94*,74*,0.1,1
Cc1ccccc1CSCCNC(=O)CCSc1ccccc1,0.2,37,76*,0.6,0.9
CCOC(=O)C1=C(N)N(c2ccc(N3CCCCC3)cc2)C(=O)C1,1.5,39,-47,0.6,1.6
COc1cccc(C2C3=C(CC(C)(C)CC3=O)Nc3cc4c(cc32)OCO4)c1 (stereo not given),0.1,72*,93*,0.3,0.9
O=C1CC(c2ccccc2)c2c(O)cc(O)cc2O1 (stereo not given),0.2,63*,79*,0.4,1.4
CCOC(=O)COc1ccc(S(=O)(=O)c2ccc(OCC(=O)OCC)cc2)cc1,0.6,5,42,1,0.8
Cc1ccc(NC(NC(=O)c2ccccn2)C(Cl)(Cl)Cl)cc1 (stereo not given),0.6,42,35,0.6,0.9
COc1cccc(-c2cc(C(=O)Nc3cc(C)nn3-c3ccccc3)no2)c1,1.5,-20,-51,1.2,1.1
Cn1cc(C(c2ccccn2)c2cn(C)c3ccccc23)c2ccccc21,0,44,96*,0.6,1.6
CC(CNS(=O)(=O)c1cc(Cl)ccc1Cl)CN(C)C (stereo not given),1,30,-3,0.7,1.3
COc1c(Cl)cc(C(=O)Nc2ccccc2C(=O)O)cc1Cl,0.3,5,73*,1,1.1
CN(C)S(=O)(=O)c1ccc(N2CCN(S(=O)(=O)c3ccc(F)cc3)CC2)c(Cl)c1,0.9,12,11,0.9,1.4
CCCCSc1nc2c(c(C(F)(F)F)c1C#N)CCC2,0.9,2,9,1,0.8
CCOc1cc(NS(=O)(=O)c2ccc(Cl)cc2)c(OCC)cc1NC(=O)CC(C)C,1.2,20,-21,0.8,1
O=C(Nc1ccccc1)c1ccc(S(=O)(=O)NCC2CCCO2)cc1 (stereo not given),0.9,3,11,1,0.8
N#CC1(c2ccccc2)CCCN1C(=O)c1ccccc1Br (stereo not given),1,11,0,0.9,0.9
CCNC(=O)Nc1cc2nc(C)n(Cc3ccc(Br)cc3)c2nc1C,0.7,80*,30,0.2,1.8
C/C(=N/OC(=O)c1cccc(Cl)c1)c1nccs1,1,29,-4,0.7,0.9
